# Assay results as given in PubChem BioAssay (EPA / NIEHS).
# Inconclusive results are not listed. The source made the active and inactive calls. Rule for the calls: active = hit-call score of the fitted dose curve at least 0.9, where 1 is the maximum; inconclusive = response in the unintended direction; inactive = score below 0.9.
# Test: TAMU_PeakParms_SingleDonor1434_QT: Texas A&M University (TAMU) 1.5-hr Human Induced Pluripotent Stem Cell (iPSC)-derived Cardiomyocytes Calcium (Ca+2) Flux Assay for Cardiotoxicity: QT (decay-rise ratio) (AID 2284235)
# Procedure, shortened: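 iPSC-derived cardiomyocytes (single donor 1434) dosed at 0.2, 1, 10, 100 uM final in 0.5% DMSO, 90 min at 37C. Ca2+ flux fluorescence decay/rise ratio; EC05 (5% increase versus DMSO) as POD, excluding beat-arrest and severe-notch data.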
row,Compound,outcome
1,c1ccc2[nH]c(-c3cscn3)nc2c1,inactive
2,CC(C)(c1ccc(O)cc1)c1ccc(O)cc1,inactive
3,CC(=O)[C@H]1CC[C@H]2[C@@H]3CCC4=CC(=O)CC[C@]4(C)[C@H]3CC[C@]12C,inactive
4,CC1(C)C(C=C(Cl)Cl)C1C(=O)OCc1cccc(Oc2ccccc2)c1 (stereo not given),inactive
5,O=C(O)c1ccccc1,inactive
